In the library only some 0.47% were active in any assay of this set; here they are far more common.
UDG counter = UDG inhibition counter-screen | AID 1347430 | Potency, µM (doses to about 115 µM), for the others: at the top dose activity change, negative = inhibition, actives largely listed as inhibitors | FRET deamination/UDG coupled assay, UDG read, 4 h | 91,000 compounds, 0.14% hits; note: nearly all actives have a fitted effect of over 65% in size
AID inh = blocks human AID cytidine deaminase activity. Q9GZX7. AID deamination FRET fluorescence, UDG-coupled, 4 h. Potency, µM (highest dose often 115 µM), actives largely listed as inhibitors. 91,000 compounds, 0.32% hits. AID 1347428; note: nearly all actives have a fitted effect of over 25% in size
Target sequence (Q9GZX7 whole entry, looked up): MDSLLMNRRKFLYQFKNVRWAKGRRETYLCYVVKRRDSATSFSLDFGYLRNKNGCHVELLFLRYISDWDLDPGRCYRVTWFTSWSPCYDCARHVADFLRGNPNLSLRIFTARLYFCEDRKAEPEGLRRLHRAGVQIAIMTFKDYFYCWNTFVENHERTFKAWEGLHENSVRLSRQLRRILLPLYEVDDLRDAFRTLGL
Numbers without * were called inactive; i = inactive; ? = inconclusive; [ ] = remark or other dose. Calls come from the whole dose curve; as a rule, active = well fitted curve in the direction sought with a large enough effect; inconclusive = small, poorly fitted or top-dose-only effect, or another doubt; inactive = no such curve, though single readings can be large; an effect the other way counts as inactive or inconclusive. % is set by controls: 0 for no effect and ±100 for the full control effect; potency is the fitted concentration of half-maximal effect.

SMILES	UDG counter	AID inh
COc1ccc(-n2c(=O)c3c4c(sc3n(Cc3ccccc3C)c2=O)CCCC4)c(OC)c1	-19%	?
Cc1cc(C(=O)CN2CCN(Cc3ccc4c(c3)CCO4)CC2)c(C)n1C1CCS(=O)(=O)C1 (stereo unspecified)	-5%	i
c1ccc(CN2CCC(=NNc3nncc4ccccc34)CC2)cc1	5%	i
COc1ccc(S(=O)(=O)N2CCn3cccc3C2c2ccc(C)cc2)cc1C (stereo unspecified)	79µM*	i
CCc1ccc(CN(Cc2ccco2)C(=O)c2ccc(OC)cc2)cc1	-9%[57.5 µM]	40µM*
CCC1CCCCN1S(=O)(=O)c1ccc2c(c1)CCCN2C(C)=O (stereo unspecified)	0%	i
O=C(c1cc2ccc3cccnc3c2[nH]1)N1CCN(c2ccc(Cl)cc2)CC1	-5%	i
O=C(O)CC/C(=C/c1ccc2ccccc2c1)c1nc2ccccc2s1	-1%	i
Cc1cccc(-c2cc(Nc3ccc(C)c(C)c3)nc(C)n2)c1	-12%	i
CCN(Cc1ccco1)C(=O)c1cc2cc(C)ccc2[nH]1	0%	i
O=C(OCc1cc(=O)oc2cc3c(cc12)CCC3)C1CCCO1 (stereo unspecified)	-10%	i
COc1ccc(N(C(=O)c2ccccc2C)S(=O)(=O)c2ccc(C)cc2)cc1	79µM*	?
CCc1c(C)sc(NC(=O)c2ccc(F)cc2)c1C#N	-4%	i
CC1CCCCN1C(=O)CSc1nc2ccccc2nc1Cc1ccccc1 (stereo unspecified)	-19%	50µM*
CCc1ccc(-n2c(Cc3ccccc3)nnc2SCc2nc(-c3cccs3)no2)cc1	?	40µM*
Cc1ccc(NC(=O)c2c(C)oc3ncnc(N4CCCCC4)c23)cc1Cl	?	i
CC(=O)c1cc2c(cc1NC(=O)CSc1nnc(C3CC3)n1C1CC1)OCO2	10%	i
CC(C)(C)OC(=O)NC1CCN(C(=O)CCCc2cccs2)CC1	-3%	i
COc1cccc(CNC(=O)c2oc3c(c2C)-c2nn(Cc4cccc(Cl)c4)cc2CC3)c1OC	-16%[57.5 µM]	79µM*
COc1ccc(C2=C(O)C(=O)N(CCc3ccccc3)C2c2ccc(C(=O)O)cc2)cc1 (stereo unspecified)	-3%	i
CCN(CC)c1cc(C)c2cc(NC(=O)c3cccc(OC)c3)ccc2n1	-18%	79µM*
Nc1ccc(/C=C/C(=O)c2ccc(F)cc2)cc1	-5%	i
Cc1cccc(N(CC(=O)NCCc2ccccc2)S(=O)(=O)c2ccccc2)c1C	3%[57.5 µM]	i
COc1ccc(N(C(=O)c2cccc(C)c2)S(=O)(=O)c2ccc(Cl)cc2)cc1	?	i
Cc1cccc(N2CCN(C(=O)C(C)n3nc(C)n4c(cc5occc54)c3=O)CC2)c1C (stereo unspecified)	-18%	?
SMILES	UDG counter	AID inh
CCCOc1ccc(-c2cc(C(F)(F)F)c(C#N)c(SCCC(=O)O)n2)cc1	-21%	79µM*
Cc1ccc(Cc2nc3ccccc3nc2SCC(=O)N2CCC(C)CC2)cc1	-12%	?
CNC(=O)C(C)Sc1n[nH]c(-c2ccc(OC)cc2OC)n1 (stereo unspecified)	-2%	i
CC(C)Cc1nc2cccnc2n1C1CCN(S(=O)(=O)c2ccc3c(c2)CCCC3)CC1	79µM*	i
CCOc1ccc(C(=O)Nc2ccc3nc(N(CC)CC)cc(C)c3c2)cc1	-7%	i
CC(C)NC(=O)C(Cc1ccccc1)NC(=O)c1ccccc1 (stereo unspecified)	10%	i
CCOc1ccc(-c2noc(CSc3nnc(Cc4ccccc4)n3-c3ccc(F)cc3)n2)cc1	-23%	?

Bioassay records (PubChem BioAssay)
